Only some compounds are listed: those with a hit (about 1.2% of all), similar ones and a draw of the others.
TrxR1 substrate – is turned over as a substrate by rat TrxR1 | Potency, µM (highest dose often 114 µM) | 390,000 compounds, 0.01% hits | purified TrxR1 substrate turnover, NADPH consumption readout | AID 588456 | O89049; note: nearly all actives have a fitted effect of over 50% in size
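Rat TrxR1, dispensed at 90 nM, was prereduced with 400 uM NADPH (final) for 5 min at ~22 deg C, then incubated with compound 15 min before 400 uM selenite. A first-read NADPH fluorescence drop versus no-compound background flagged substrates.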
GALK inhibitor – galactokinase (human) inhibition; Purified GALK, Kinase-Glo residual ATP luminescence; Potency, µM (highest dose often 57.5 µM), most hits filed as inhibitors; 270,000 compounds, 0.007% hits; AID 1868
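Luminescence from leftover ATP (Ultra-Glo luciferase/luciferin) served as read-out after a 1 h room-temperature reaction of 5 nM GALK with 35 uM ATP and 100 uM galactose.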
PKM2 act – increases activity of human pyruvate kinase M2. Potency, µM (top dose mostly 57.5 µM), hits mostly activators. 260,000 compounds, 0.34% hits. purified PKM2, Kinase-Glo ATP luminescence, activation; response scale: 0% is enzyme alone, no compound; note: nearly all actives have a fitted effect of over 55% in size
Target sequence (P14618 whole entry, looked up): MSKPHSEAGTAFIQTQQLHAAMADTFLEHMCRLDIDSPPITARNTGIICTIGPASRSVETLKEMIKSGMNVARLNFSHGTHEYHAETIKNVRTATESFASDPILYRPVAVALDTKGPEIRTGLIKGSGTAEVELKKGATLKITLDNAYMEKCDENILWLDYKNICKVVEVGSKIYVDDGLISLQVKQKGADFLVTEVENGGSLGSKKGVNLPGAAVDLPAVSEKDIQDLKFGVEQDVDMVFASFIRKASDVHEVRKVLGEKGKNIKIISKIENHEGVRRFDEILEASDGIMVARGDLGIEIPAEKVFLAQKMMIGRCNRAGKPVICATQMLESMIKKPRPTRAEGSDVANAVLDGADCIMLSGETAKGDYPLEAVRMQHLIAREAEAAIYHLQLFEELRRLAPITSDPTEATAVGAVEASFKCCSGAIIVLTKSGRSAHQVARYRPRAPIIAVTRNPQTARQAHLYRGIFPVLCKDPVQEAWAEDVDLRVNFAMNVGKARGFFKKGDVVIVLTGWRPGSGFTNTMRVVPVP
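hPK-M2, >95% pure; 0.1 mM ADP / 0.5 mM PEP final; imidazole pH7.2 buffer w/ 7 mM MgCl2, 50 mM KCl; 1 h RT; Kinase-Glo lum. Intermediate enzyme activity for dual inhibitor/activator qHTS.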
PI4K2A inh – blocks human PI4K2A kinase activity; Q9BTU6; purified PI4K2A, ADP-Glo luminescence, 1 h; stronger effect = lower value; activity change, negative = inhibition, % at 76.9 µM; 420,000 compounds, 0.13% hits; AID 1346378; in the data active = activity change below about -50%; inconclusive = mostly about -30% to -49%
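In this quantitative HTS, ADP production by PI4K2A was quantified luminescently after 1 h at ambient temperature; 100 microM adenosine served as plate-quality control.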
rTrxR1 inhibitor – rat TrxR1 inhibition. recombinant rTrxR1, NADPH fluorescence consumption, selenite substrate. O89049. 390,000 compounds, 1% hits. Potency, µM (top dose mostly 114 µM), usual class: inhibitors; note: nearly all actives have a fitted effect of over 65% in size
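Rat TrxR1 (90 nM in the dispensed reagent) was pre-reduced with 400 uM NADPH for 5 min at room temperature, then incubated with compound for 15 min. After 400 uM selenite was added, NADPH fluorescence (Ex 340/Em 450 nm) was followed for 8 min.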
Of the large screens only hits and unclear results are named; the others gave an inactive call; ! = a repeat was not active. Unless noted, calls come from the whole dose curve; as a rule, active = well fitted curve in the direction sought with a large enough effect; inconclusive = small, poorly fitted or top-dose-only effect, or another doubt; inactive = no such curve, though single readings can be large; an effect the other way counts as inactive or inconclusive.

CCN1C(=O)C=CC1=O	rTrxR1 inhibitor 10.6µM! (no result: GALK inhibitor, PKM2 act)
O=C(O)COc1ccc(/C=C2\SC(=Nc3ccccc3)N(c3ccccc3)C2=O)cc1	none
COC(=O)C1=C(O)/C(=C\c2cc(C)n(-c3ccccc3C)c2C)N=C1C	none
N#CC(C#N)=Cc1ccc(OC(=O)c2ccccn2)cc1	rTrxR1 inhibitor 12.6µM
COc1ccc(C(=O)/C=C/C(=O)N(CC(=O)NC2CCCCC2)CC2CCCO2)c(O)c1 (stereo unspecified)	PKM2 act 7.9µM, rTrxR1 inhibitor 1.3µM
N#Cc1nc(-c2ccc(COc3ccccc3)o2)oc1NCc1cccnc1	none (no result: GALK inhibitor, PKM2 act)
Cc1cccc(NC(=O)C2CCCN2S(=O)(=O)c2cccc3cccnc23)c1C (stereo unspecified)	none (no result: TrxR1 substrate, GALK inhibitor, PKM2 act, rTrxR1 inhibitor)
O=C(O)/C=C/C(=O)Nc1ccc(Oc2ncnc3cc(Cl)ccc23)nc1	rTrxR1 inhibitor 56µM
O=S(NCc1ccccc1)C12CC3CC(CC(C3)C1)C2 (stereo unspecified)	none
CCCCOc1ccc(C(O)(CCN2CCOCC2)c2ccccc2)cc1 (stereo unspecified)	rTrxR1 inhibitor 39.8µM (no result: PKM2 act)
CC(C)Oc1ccc(C(=O)CCN2CCCCC2)cc1	rTrxR1 inhibitor inconclusive
COc1ccccc1CNC(=O)N1CCN(Cc2nc3ccccc3c(=O)[nH]2)CC1	none (no result: TrxR1 substrate, GALK inhibitor, PKM2 act, rTrxR1 inhibitor)
COc1ccc2ccc(O)c(CN(C)CC(=O)Nc3ccccc3C(F)(F)F)c2c1	rTrxR1 inhibitor 8.9µM (no result: PKM2 act)
Cn1c(=O)c2c(nc(SCC(=O)Nc3ccccc3)n2C)n(C)c1=O	none
COc1ccc(C2c3c(oc4ccccc4c3=O)C(=O)N2CCCN2CCOCC2)cc1 (stereo unspecified)	rTrxR1 inhibitor 35µM (no result: GALK inhibitor, PKM2 act)
CC(C)Cn1c([N+](=O)[O-])nc2c1c(=O)[nH]c(=O)n2C	none (no result: GALK inhibitor)
O=C(CCl)Nc1cc(-c2ccccc2)nn1-c1ccccc1	rTrxR1 inhibitor 22µM
COC(=O)C1=C(O)/C(=C\c2cc(C)n(-c3ccccc3F)c2C)N=C1C	rTrxR1 inhibitor 15.8µM
CCCCOc1ccc(C(=O)N2CCCCC2CCN2CCOCC2)cc1 (stereo unspecified)	none (no result: GALK inhibitor, PKM2 act)
CC(C)n1c(SCC(=O)Nc2ccccc2)nc2c1c(=O)[nH]c(=O)n2C	PKM2 act 8.91µM
CCOC(=O)C(C)Nc1ncnc2onc(C)c12 (stereo unspecified)	none (no result: GALK inhibitor, PKM2 act)
Cc1ccc(NS(=O)(=O)c2cc(-c3cnc(C4CC4)o3)ccc2C)cc1Cl	none (no result: GALK inhibitor, PKM2 act)
O=C(NCc1ccc2c(c1)OCO2)c1nc(S(=O)(=O)Cc2ccccc2)ncc1Cl	rTrxR1 inhibitor 11.2µM (no result: PKM2 act)
COC(=O)CNC(=O)C1(C)C=CC2(CCCCC2)N1C(C)=O (stereo unspecified)	none (no result: TrxR1 substrate, GALK inhibitor, PI4K2A inh, rTrxR1 inhibitor)
CCCS(=O)(=O)c1c(S(=O)(=O)CCC)c2c(N)cccn2c1C(=O)c1ccccc1	none
CCOc1ccc(-c2nnc(SCC(=O)Nc3cccc(C#N)c3)o2)cc1	rTrxR1 inhibitor 35µM (no result: GALK inhibitor, PKM2 act)
O=c1[nH]c(Sc2ccc([N+](=O)[O-])cc2[N+](=O)[O-])nc2ccccc12	rTrxR1 inhibitor 3.16µM (no result: GALK inhibitor, PKM2 act)
CCOc1c(Cl)cc(CNc2ccc(S(N)(=O)=O)cc2)cc1OC	none
O=c1oc2ccccc2c(N2CCCC2)c1CN1CCCC1	rTrxR1 inhibitor inconclusive
O=C(CCN1CCOCC1)c1ccc(Cl)cc1	rTrxR1 inhibitor inconclusive
CCc1ccccc1NC(=O)CN1C(=O)c2ccccc2Sc2ncccc21	none (no result: GALK inhibitor, PKM2 act)
Cc1ccc(S(=O)(=O)N2CCCN(C)CC2)cc1	rTrxR1 inhibitor 28µM (no result: PKM2 act)
NC1=NC(=O)/C(=C\c2ccco2)S1	rTrxR1 inhibitor 39.8µM
O=C(/C=C/c1cccc([N+](=O)[O-])c1)c1ccco1	rTrxR1 inhibitor 17.8µM
Cn1c2ccccc2c2nnc(SCC(=O)Nc3cccc(C(=O)O)c3)nc21	none (no result: PKM2 act)
COc1ccc(N=C2S/C(=C\c3ccc(N4CCOCC4)o3)C(=O)N2CCc2c[nH]c3ccccc23)cc1	PKM2 act 3.16µM (no result: TrxR1 substrate, PI4K2A inh, rTrxR1 inhibitor)
COc1cc2c(cc1OC)C(C)N(C(=O)c1cc3c(=O)oc4ccc(C)cc4c3s1)CC2 (stereo unspecified)	rTrxR1 inhibitor 79µM (no result: GALK inhibitor)
O=C(O)CN1C(=O)C=CC1=O	none (no result: TrxR1 substrate, GALK inhibitor, PKM2 act, rTrxR1 inhibitor)
CC(C)n1c(SCC(N)=O)nc2c1c(=O)[nH]c(=O)n2C	none
